{"source": "PubChem BioAssay AID1985", "about": "(Southern Research Specialized Biocontainment Screening …, 2009)", "note": "In all, about 2,300 compounds went through this assay and about 1,000 (43%) were called active. The rule behind the calls is not given here. The set was probably picked from earlier hits. This is one part of the list. Measured potencies and affinities stand elsewhere."}
{"test": "PhoP regulon inhibitor project modified counter assay, GFP fluorescence readout, dose response (AID 1985)", "conditions": "S. Typhi, 4 h; series mostly up to 150 µM; inhibition: at the top concentration"}
{"smiles": "COc1ccc(OC)c(NC(=O)CCNS(=O)(=O)c2ccc3c(c2)c(=O)n(C)c(=O)n3C)c1", "inhibition": "-17.4% (inactive)"}
{"smiles": "CCOC(=O)c1[nH]c2ccc(Cl)cc2c1NC(=O)c1nonc1C", "inhibition": "-6% (inactive)"}
{"smiles": "Cc1ccc(/C=N/NC(=O)Cc2cccn2C)cc1", "inhibition": "-7.42% (inactive)"}
{"smiles": "Cc1cc(Cl)ccc1OCC(=O)N/N=C/c1ccncc1", "inhibition": "27% (inactive)"}
{"smiles": "NS(=O)(=O)c1cc2c(cc1Cl)NC(Cc1ccccc1)NS2(=O)=O", "note": "(stereo not drawn)", "inhibition": "38.7% (inactive)"}
{"smiles": "CN(Cc1ccccc1)S(=O)(=O)c1csc(C(N)=O)c1", "inhibition": "22.6% (inactive)"}
{"smiles": "Cn1cc(S(=O)(=O)Nc2ccc(OC(F)(F)F)cc2)c(=O)n(C)c1=O", "inhibition": "25.2% (inactive)"}
{"smiles": "CCOc1ccc2ccccc2c1C(=O)N[C@@H]1C(=O)N2[C@@H]1SC(C)(C)[C@@H]2C(=O)O", "inhibition": "-10.7% (inactive)"}
{"smiles": "CN(C)C(=O)CSc1nnc(Cc2ccc([N+](=O)[O-])cc2)o1", "inhibition": "-18.1% (inactive)"}
{"smiles": "O=C(c1ccccc1)N1CCN(c2ccc([N+](=O)[O-])c(NCc3ccco3)c2)CC1", "inhibition": "5.83% (inactive)"}
{"smiles": "COc1ccc(CCC(=O)NCc2cn3ccccc3n2)cc1", "inhibition": "-11.1% (inactive)"}
{"smiles": "CCOC(=O)CSc1nnc2c(n1)C1(C)CCC2C1(C)C", "note": "(stereo not drawn)", "inhibition": "-14.7% (inactive)"}
{"smiles": "O=C(N/N=C/c1ccc(N2CCOCC2)cc1)c1ccc(O)cc1", "inhibition": "35.5% (inactive)"}
{"smiles": "CC(C)=CCN1CCN(Cc2nc(-c3ccccc3)cs2)CC1CCO", "note": "(stereo not drawn)", "inhibition": "3.84% (inactive)"}
{"smiles": "CC1CCCCN1S(=O)(=O)c1ccc(S(=O)(=O)NCCc2ccncc2)cc1", "note": "(stereo not drawn)", "inhibition": "-8.76% (inactive)"}
{"smiles": "Brc1ccc2nc(-c3c[nH]c4ccccc34)cn2c1", "inhibition": "17% (inactive)"}
{"smiles": "Cc1cccc(OCC(=O)NNc2c3ccccc3nc3ccccc23)c1", "inhibition": "18.2% (inactive)"}
{"smiles": "CC1(C)CC(CCNC(=O)c2ccc(-n3cnnn3)cc2)CC(C)(C)N1", "inhibition": "-11.9% (inactive)"}
{"smiles": "Cc1cc(=O)n(CC(C)C)c(O)c1C#N", "inhibition": "-9.81% (inactive)"}
{"smiles": "Cc1onc(C(=O)/C=C/N(C)C)c1C(=O)Nc1nccs1", "inhibition": "-7.71% (inactive)"}
{"smiles": "CCOc1ccccc1-c1cc(-c2ccccc2)nc2c1c(=O)n(C)c(=O)n2C", "inhibition": "-4.34% (inactive)"}
{"smiles": "C=C(C)COc1ccc2c(C)c(CCC(=O)NC3CC3)c(=O)oc2c1", "inhibition": "11.8% (inactive)"}
{"smiles": "N#Cc1ccc(-c2ccc(OCC(=O)NCCCN3CCCC3=O)cc2)cc1", "inhibition": "20.2% (inactive)"}
{"smiles": "CC1(C)CC(=O)C(C(=O)/C=C/NCCc2ccccc2)C(=O)C1", "inhibition": "24.8% (inactive)"}
{"smiles": "CC(C)(C)c1ccc(NC(=O)NCc2ccco2)cc1", "inhibition": "-27.9% (inactive)"}
{"smiles": "Cc1ccc(SCc2[nH]nc3c2C(c2cccnc2)C(C#N)=C(N)O3)cc1", "note": "(stereo not drawn)", "inhibition": "-10.8% (inactive)"}
{"smiles": "Nc1cc(N2CCOCC2)c(Cl)cc1[N+](=O)[O-]", "inhibition": "5.58% (inactive)"}
{"smiles": "C=C(C)Cn1c(SCC#N)nc2ccccc2c1=O", "inhibition": "-7.42% (inactive)"}
{"smiles": "COc1cccc(CNC23CC4CC(CC(C4)C2)C3)c1OCc1ccccc1", "inhibition": "-24.5% (inactive)"}
{"smiles": "Cc1ccc(NC(=S)NCc2cccs2)cc1", "inhibition": "2.63% (inactive)"}
{"smiles": "Cc1ccc(NC(=S)NCc2cccnc2)cc1", "inhibition": "33.4% (inactive)"}
{"smiles": "COc1cccc(CNS(=O)(=O)c2ccc3c(c2)NC(=O)CS3)c1", "inhibition": "-14.7% (inactive)"}
{"smiles": "CC(c1ccccc1)(c1ccccc1)c1ccncc1", "inhibition": "3% (inactive)"}
{"smiles": "CC(C)SCc1nc2ccccc2[nH]1", "inhibition": "-25.3% (inactive)"}
{"smiles": "Nc1cncc(C(=O)O)c1", "inhibition": "0.69% (inactive)"}
{"smiles": "C/C(=N\\NC(=O)COc1ccccc1[N+](=O)[O-])c1cccs1", "inhibition": "-1.26% (inactive)"}
{"smiles": "CCCC(=NCc1ccccc1)C1=C(O)C(C(=O)OC)C(C)(C)CC1=O", "note": "(stereo not drawn)", "inhibition": "-20.1% (inactive)"}
{"smiles": "CN1C2=CC=CC=CC2=[N+](C)C12C=CC(=[N+]([O-])[O-])C=C2[N+](=O)[O-]", "note": "(stereo not drawn)", "inhibition": "5.18% (inactive)"}
{"smiles": "Cc1cc(Br)cc2cn[nH]c12", "inhibition": "-9.69% (inactive)"}
{"smiles": "O=C(Nc1ccccc1)Nc1cccc(Cl)c1", "inhibition": "29.5% (inactive)"}
{"smiles": "O=C(CCl)Nc1nccs1", "inhibition": "-39.9% (inactive)"}
{"smiles": "CCCN1C(=O)c2ccc(C(=O)Nc3nccs3)cc2C1=O", "inhibition": "-2.62% (inactive)"}
{"smiles": "O=C(COc1ccc2ccccc2c1)Nc1nccs1", "inhibition": "15.3% (inactive)"}
{"smiles": "Cc1[nH]c(=O)[nH]c(=O)c1S(=O)(=O)N1CCCC(C(=O)NCc2ccc3c(c2)OCO3)C1", "note": "(stereo not drawn)", "inhibition": "6.67% (inactive)"}
{"smiles": "COc1ccc(NC(=O)N(CCc2ccccc2)Cc2cc3c(C)cc(C)cc3[nH]c2=O)cc1", "inhibition": "1.31% (inactive)"}
{"smiles": "CCCOc1ccc(N2C(=O)C3C(C(C)C)NC4(C(=O)c5ccccc5C4=O)C3C2=O)cc1", "note": "(stereo not drawn)", "inhibition": "-27.7% (inactive)"}
{"smiles": "COc1ccc(OC)c(S(=O)(=O)N2CCC(C(=O)NCc3ccccc3OC)CC2)c1", "inhibition": "5.13% (inactive)"}
{"smiles": "O=C(NCc1ccccc1)c1ccc(CNc2c(N3CCCC3)c(=O)c2=O)cc1", "inhibition": "10.7% (inactive)"}
{"smiles": "Cc1ccc(C(C(=O)NCCc2ccccc2)N(C(=O)c2csnn2)C2CC2)o1", "note": "(stereo not drawn)", "inhibition": "-9.88% (inactive)"}
{"smiles": "CCC(C)(c1ccc(C(=O)OC)s1)c1ccc(C(=O)OC)s1", "inhibition": "-7.04% (inactive)"}
{"smiles": "CN1C(=O)/C(=C2/C=Cc3ccccc3N2CCCS(=O)(=O)O)SC1=S", "inhibition": "4.45% (inactive)"}
{"smiles": "COc1ccccc1-n1c(SCC(=O)O)nnc1-c1ccc(S(=O)(=O)N2CCCCC2)cc1", "inhibition": "-8.39% (inactive)"}
{"smiles": "O=C(Nc1ccc(F)cc1)C1CCC(CNc2c(N3CCCCC3)c(=O)c2=O)CC1", "note": "(stereo not drawn)", "inhibition": "4.3% (inactive)"}
{"smiles": "CCCC(c1nnnn1Cc1ccc(OC)cc1)N1CCN(c2ccccc2OC)CC1", "note": "(stereo not drawn)", "inhibition": "-12.5% (inactive)"}
{"smiles": "COc1ccccc1Oc1coc2c(CN3CCN(C)CC3)c(O)ccc2c1=O", "inhibition": "14.4% (inactive)"}
{"smiles": "Cc1c(C(=O)N2CCN(Cc3ccccc3)CC2)sc2ncnc(N3CCOCC3)c12", "inhibition": "8.11% (inactive)"}
{"smiles": "Oc1c(CN2CCOCC2)cc(COCc2ccccc2)c2cccnc12", "inhibition": "-18.9% (inactive)"}
{"smiles": "Oc1ccc(CN2CCN(c3ccccc3)CC2)c2cccnc12", "inhibition": "15.8% (inactive)"}
